Bioassay records (PubChem)
HIV RNase H inh-1 – blocks HIV-1 RNase H cleavage of RNA/DNA duplex; RT-RNase H RNA/DNA duplex cleavage, fluorescence; actives 1.9% (n = 65,000); inhibition, % at 10 µM; AID 565; in the data active means inhibition above about 50%
HIV RNase H inh-2 – confirmation of HIV-1 reverse transcriptase RNase H inhibitors; shares compounds with HIV RNase H inh-1; Recombinant RT RNase H, fluorescent RNA/DNA duplex cleavage; inhibition, % at 10 µM; actives 39% (n = 1,000); in the data active means inhibition above about 48%
The depositor's hits bear a star; ? = inconclusive. This is one part of a sample in which hits are shown more often than they occur.

SMILES	HIV RNase H inh-1	others
COc1ccc(N2CCN(C(=O)CCNS(=O)(=O)c3ccc4c(c3)CCC(=O)N4)CC2)cc1	-4.4
COc1ccc(C(=O)CSc2nnc(CNc3nc(-c4ccccc4)cs3)n2C)cc1	0.7
Cc1cccc(C)c1NC(=O)CSCC(=O)O	-3.7
CCOC(=O)c1c(NC(=O)c2ccoc2C)sc2c1CCC2	10.8
Cn1c(=O)[nH]c(=O)c2c1nc(N1CCN(c3cccc(Cl)c3)CC1)n2CCCc1ccccc1	55.9*	HIV RNase H inh-2=1.3
O=C(c1ccc(F)cc1)C1CCN(C(=O)c2ccncc2)CC1	88.0*	HIV RNase H inh-2=42.2
O=C(NC1CCCCC1)c1sc(=S)n2c1[nH]c(=O)c1ccccc12	74.0*	HIV RNase H inh-2=58.5*
CN1CCCC(C(=O)C(C#N)c2ccccc2)C1 (stereo not given)	-6.5
COc1ccc(OC)c(NC(=O)C2CC(C)=C(C)CC2C(=O)O)c1 (stereo not given)	-6.3
O=C(Nc1ccc2c(c1)OCCO2)C1CCN(C(=O)c2ccc(F)cc2)CC1	-0.7
Cc1ccc(C(=O)CSc2ccccn2)cc1	-9.2
CCCN(CCC)C(=O)c1ccc2c(c1)N(Cc1ccccc1)C(=O)CS2=O (stereo not given)	0.4
O=C(CSc1ncc(-c2ccc(F)cc2)[nH]1)NCc1ccco1	-4.3
O=C(O)CSc1nnc(Cn2nnc3ccccc32)n1CCc1ccccc1	-17.6
CCOC(=O)N1CCC(N2Cc3cccc(C(=O)NCc4ccccc4OC)c3C2=O)CC1	-31.6
Cc1cccn2c(=O)c(C=NCc3ccco3)c(Nc3ccc(Cl)cc3)nc12	3.6
COc1ccccc1N(CCC#N)C(=O)CSc1nc(-c2ccccc2)cn1N	-5.1
O=c1[nH]c2cc3c(cc2cc1CN(CCCO)Cc1nnnn1Cc1ccc(F)cc1)OCO3	-22.6
CCc1ccc(NC(=O)CNS(=O)(=O)c2c(C)noc2C)cc1	2.2
N#CC1=C2SCN(c3ccccc3)CN2C(=O)CC1c1ccccc1Cl (stereo not given)	67.4*	HIV RNase H inh-2=26.0
O=C(CC1c2ccccc2Oc2ccccc21)N1CCN(c2ccccn2)CC1	-9.9
COc1ccc(-c2nnc3sc(-c4ccccc4OC)nn23)cc1	-4.5
CC(C)OC(=O)Cn1cnc2ccc(Br)cc2c1=O	-11.5
CCOc1ccccc1-c1nc(-c2ccc(NC(=O)Cc3ccc(OC)cc3)cc2)no1	64.4*	HIV RNase H inh-2=?
CN(C)C(CNC(=O)CN1C(=O)NC2(CCc3ccccc32)C1=O)c1ccco1 (stereo not given)	-0.1
SMILES	HIV RNase H inh-1	others
O=C(CSc1nnc(COc2ccc(Cl)cc2)o1)N1CCN(c2ccccc2)CC1	-0.2
O=c1cc(CN2CCN(c3ccccc3)CC2)c2c(ccc3ccccc32)o1	4.1
Cc1nc(NC(=O)CSc2nnnn2Cc2ccccc2)sc1C	-6.8
O=C(O)CN(Cc1ccccc1)S(=O)(=O)c1ccc(F)cc1	33.5
O=C(CSc1n[nH]c(=O)n1C1CC1)Nc1cc(Cl)ccc1Oc1ccccc1	-22.6
O=C(Cc1ccccc1)N1CCN(C/C=C/c2ccccc2)CC1	-81.8
COc1cc(C2CC(=O)N3CN(Cc4ccco4)CSC3=C2C#N)ccc1OCc1ccccc1 (stereo not given)	10.7
COc1ccc(C2CC(=O)N3CN(Cc4ccco4)CSC3=C2C#N)cc1 (stereo not given)	19.6
CCOC(=O)C1=C(C)N=c2s/c(=C3\C(=O)Nc4ccccc43)c(=O)n2C1c1ccc2c(c1)OCO2 (stereo not given)	85.9*	HIV RNase H inh-2=67.3*
CCNC(=O)CN(Cc1ccccc1)S(=O)(=O)c1ccccc1	0.8
Nc1nc2c3ccccc3nc(C3CC3)n2n1	-8.3
Cc1csc(NC(=O)CSc2nnc(Cn3c(=O)sc4ccccc43)n2-c2ccccc2)n1	1.3
CC(C)(C)C1=Nn2c(nnc2-c2ccccn2)SC1	64.2*	HIV RNase H inh-2=69.5*
Cc1cc(C(=O)NCc2ccccc2Br)no1	1.3
c1ccc2sc(N3CN(CCN4CCOCC4)CN(c4nc5ccccc5s4)C3)nc2c1	-43.0
CC(C)COC(=O)C1[C@H]2C(=O)N(Cc3cccs3)C[C@]23C=C[C@H]1O3 (stereo not given in full)	-5.0
Cc1occc1-c1nnc(SCC(=O)NCC2CCCO2)n1C (stereo not given)	0.6
Cc1cc(C)n(-c2nc3c(c(=O)[nH]c(=O)n3C)n2CC(O)COc2ccccc2C)n1 (stereo not given)	-6.5
Cn1c(C(C#N)C2=C(Cl)C(=O)N(c3ccccc3)C2=O)nc2ccccc21 (stereo not given)	23.3
COCCCn1c(-c2ccco2)nc2ccccc2c1=O	-23.9
COc1cccc(OCC(=O)Nc2c(C(=O)Nc3ccc(OC)cc3OC)oc3ccccc23)c1	89.1*	HIV RNase H inh-2=92.9*
CCn1c(=O)cc(SCC(=O)N2CCN(c3ccccc3OC)CC2)c2ccccc21	70.8*	HIV RNase H inh-2=9.3
CCOC(=O)c1[nH]c2ccc(OC)cc2c1NC(=O)C(C)N1CCC2(CC1)OCCO2 (stereo not given)	3.4
COc1ccc(O)c(-c2[nH]ncc2C(=O)c2ccccc2C)c1	-5.9
Cc1cc(C)n(-c2nc3c(c(=O)[nH]c(=O)n3C)n2CC(O)COc2ccccc2)n1 (stereo not given)	1.8
SMILES	HIV RNase H inh-1	others
Cc1csc(NC(=O)c2cccc(S(=O)(=O)N3CCCCC3)c2)n1	-4.7
Cc1oncc1C(=O)Nc1ccc(C(F)(F)F)cc1	-16.2
O=C1c2oc3ccc(Cl)cc3c(=O)c2C(c2ccccn2)N1CCCN1CCOCC1 (stereo not given)	-1.3
CCCCn1c(=O)[nH]c(=O)c2c1nc(COC(=O)c1c(C)noc1C)n2CCC	-15.5
CCOC(=O)c1sc(NC(=O)CSc2nnc3c4ccccc4n(CC)c3n2)nc1C	74.0*	HIV RNase H inh-2=42.0
O=c1c2ccccc2nc(SCc2nc(-c3ccccc3)no2)n1-c1ccc(F)cc1	-3.7
Cc1ccc(S(=O)(=O)CCc2nnc(NC(=O)C3CCCO3)s2)cc1 (stereo not given)	37.4
Cn1c(Cc2ccccc2)nnc1SCC(=O)Nc1ccc2c(c1)OCO2	-3.9
O=C(COC(=O)C1COc2ccccc2O1)NC(=O)NC1CCCC1 (stereo not given)	-2.0
O=C(CSCSCC(=O)NCC1CCCO1)NCC1CCCO1 (stereo not given)	-14.1
Cc1ccc(CSC2=NCCN2C(=O)C2CC2)cc1	-9.4
Cc1onc(-c2c(F)cccc2Cl)c1C(=O)NCc1ccccn1	-10.2
O=C(CN1CCN(Cc2ccc(Cl)cc2)C1=O)NCCN1CCCC1	-9.0
CCOC(=O)c1sc(NC(=O)CSc2nc(-c3ccco3)cc(C(F)(F)F)n2)c(C#N)c1C	75.6*	HIV RNase H inh-2=?
N#C/C(=C(/O)CN1CCOCC1)c1nc2ccccc2s1	-4.0
O=C(NCC1CCCO1)c1sc(=S)n2c1[nH]c(=O)c1ccc(C(=O)N3CCCCC3)cc12 (stereo not given)	-0.7
c1coc(-c2nc3ccccc3nc2-c2ccco2)c1	67.3*	HIV RNase H inh-2=43.6
CCOC(=O)c1sc(NC(=O)CSc2n[nH]c(-c3ccccc3)n2)c(C#N)c1C	83.2*	HIV RNase H inh-2=61.8*
Cc1nc2ccc(C(C(F)(F)F)(C(F)(F)F)C(F)(F)F)cc2[nH]1	-17.0
COc1ccccc1OCCn1c(CO)nc2ccccc21	-5.8
COC(=O)c1ccc(CNC(=O)COc2ccccc2Br)o1	-43.2
O=C(CSc1ncn[nH]1)c1ccccc1	69.9*	HIV RNase H inh-2=67.1*
CC(=O)OC(/C(O)=C(\C#N)c1nc2ccccc2[nH]1)c1ccccc1 (stereo not given)	-4.1
O=C1c2oc3ccc(Cl)cc3c(=O)c2C(c2cccc(Br)c2)N1CCO (stereo not given)	5.0
CCOc1cc(C)c(Cl)cc1S(=O)(=O)NCC1CCCO1 (stereo not given)	-46.5
COC(=O)C1=C(C)N(C)C(C)=C(C(=O)OC)C1c1ccc(F)c(Br)c1	-26.1
c1ccc2c(c1)nnn2Cc1nnc2sc(-c3ccncc3)nn12	75.1*	HIV RNase H inh-2=70.1*
COC(=O)C1=C(C)N=c2s/c(=C/c3ccoc3)c(=O)n2C1c1ccccc1 (stereo not given)	-2.1
N#CC1=C(N)SC(N)=C(C#N)C1c1ccoc1	86.2*	HIV RNase H inh-2=43.9
CC1CCCN(S(=O)(=O)c2ccc(NC(=O)Cn3nnc(-c4ccccc4F)n3)cc2)C1 (stereo not given)	11.1
